Source: PubChem BioAssay (Tox21)
Records with an inconclusive call do not appear. Activity calls are given as the source filed them. Unless noted, calls follow the shape of the dose curve; as a rule, active = well fitted curve in the direction sought with a large enough effect in the repeat runs; inconclusive = weak or mixed curves; inactive = no such curve, though single readings can be large; an effect the other way counts as inactive or inconclusive.

Tests used:
[1] = qHTS assay to identify small molecule agonists of the peroxisome proliferator-activated receptor delta (PPARd) signaling pathway - cell viability counter screen (AID 743211); also: nearly all actives have a fitted effect of over 55% in size
Summary of the method: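 Tox21 library compounds, delivered in DMSO, were incubated 17 h with PPARd-bla HEK293H cells; cytotoxicity was taken from CellTiter-Glo luminescence read 30 min after reagent addition.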

[2] = target: Peroxisome proliferator-activated receptor delta (Homo sapiens) (UniProt Q03181); test: qHTS assay to identify small molecule agonists of the peroxisome proliferator-activated receptor delta (PPARd) signaling pathway (AID 743212; calls by dose curve)
Summary of the method: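 GeneBLAzer UAS-bla HEK293H cells carrying a PPARδ construct were exposed to compounds at 37 °C. Beta-lactamase activity was read by FRET fluorescence after 2 h at room temperature with LiveBLAzer B/G substrate.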

[3] = qHTS assay to identify small molecule antagonists of the peroxisome proliferator-activated receptor delta (PPARd) signaling pathway - cell viability counter screen (AID 743213); also: nearly all actives have a fitted effect of over 50% in size
Summary of the method: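 Same-well viability: cells pre-incubated 5 h, dosed with compound plus 300 nM L165041, kept 17 h at 37 C, FRET substrate 2 h RT, then CellTiter-Glo 30 min RT and luminescence.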

[4] = target: Peroxisome proliferator-activated receptor delta (Homo sapiens) (UniProt Q03181); test: qHTS assay to identify small molecule antagonists of the peroxisome proliferator-activated receptor delta (PPARd) signaling pathway (AID 743215; active = well fitted inhibition curve with a large enough effect in the signal ratio in the repeat runs, not every such curve was filed as active; the % refers to the signal ratio;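 also: cells stimulated with agonist L165041 at 300 nM final during compound exposure; series mostly up to about 62 µM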)
Summary of the method: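 PPARd UAS-bla HEK293H cells were pre-incubated 5 h at 37 C, then given test compounds in DMSO plus agonist L165041 (300 nM final). After 17 h at 37 C, beta-lactamase FRET substrate was added; fluorescence read after 2 h at room temperature.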

[5] = qHTS assay to identify small molecule agonists of the farnesoid-X-receptor (FXR) signaling pathway - cell viability counter screen (AID 743218); also: nearly all actives have a fitted effect of over 45% in size
Summary of the method: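 FXR-UAS-bla HEK 293T cells, plated 5 h at 37 C, were exposed to compounds for 16 h at 37 C. CellTiter-Glo was then added to the same wells as the bla readout; luminescence read after 30 min at room temperature.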

[6] = qHTS assay to identify small molecule antagonists of the farnesoid-X-receptor (FXR) signaling pathway - cell viability counter screen (AID 743221; active = well fitted cell-killing curve with a large enough effect in the repeat runs, not every such curve was filed as active; also: nearly all actives have a fitted effect of over 50% in size)
Summary of the method: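 Cytotoxicity is taken from ATP luminescence (CellTiter-Glo, 30 min, room temperature) in FXR-bla HEK 293T cells previously incubated 16 h at 37 C with compound and chenodeoxycholic acid at 50 uM final.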

[7] = target: Vitamin D3 receptor (Homo sapiens) (UniProt P11473); test: qHTS assay to identify small molecule agonists of the vitamin D receptor (VDR) signaling pathway (AID 743222; calls by dose curve)
Summary of the method: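 VDR-bla cells were plated 4 h at 37C/5% CO2, then exposed to compounds in DMSO for 16 h. After LiveBLAzer B/G FRET substrate addition and 2 h at room temperature, beta-lactamase reporter fluorescence was read.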

[8] = qHTS assay to identify small molecule agonists of the vitamin D receptor (VDR) signaling pathway - cell viability counter screen (AID 743224); also: series mostly up to about 63 µM; nearly all actives have a fitted effect of over 50% in size
Summary of the method: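 VDR-bla cells were preincubated 4 h at 37C/5% CO2, then exposed to compounds for 16 h. After the 2 h room-temperature bla FRET read, CellTiter-Glo was added to the same wells and luminescence read after 30 min.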

[9] = qHTS assay to identify small molecule antagonists of the vitamin D receptor (VDR) signaling pathway - cell viability counter screen (AID 743225); also: nearly all actives have a fitted effect of over 50% in size
Summary of the method: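 Same-well multiplex: following 16 h treatment of HEK 293T cells carrying a UAS-driven beta-lactamase reporter with compound and agonist (3 nM final), and a 2 h FRET substrate step, CellTiter-Glo was added and luminescence read after 30 min.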

[10] = qHTS assay to identify small molecule agonists of the NFkB signaling pathway - cell viability counter screen (AID 1159515; calls by dose curve; also: series mostly up to about 61 µM; nearly all actives have a fitted effect of over 55% in size)
Summary of the method: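 NFkB-bla ME-180 cells, 2,000/well, were plated overnight at 37 C, 5% CO2, then exposed to compounds in DMSO for 5 hr. After the bla FRET read, CellTiter-Glo was added to the same wells; luminescence was read after 30 min at room temperature.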

[11] = qHTS assay to identify small molecule agonists of the endoplasmic reticulum stress response signaling pathway (AID 1159516; active = well fitted activation curve with a large enough effect in the signal ratio in the repeat runs, not every such curve was filed as active; the % refers to the signal ratio)
Summary of the method: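 CellSensor ESRE-bla HeLa cells, carrying a beta-lactamase reporter driven by the ER stress response element, were plated overnight and exposed to compounds for 5 hr at 37 C. Reporter activity was read as FRET substrate fluorescence after 2 hr at room temperature.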

[12] = qHTS assay to identify small molecule agonists of the endoplasmic reticulum stress response signaling pathway - cell viability counter screen (AID 1159517; calls by dose curve)
Summary of the method: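 ESRE-bla HeLa cells, 1,500 per well, seeded overnight then treated with compounds for 5 hr at 37 C. After the beta-lactamase read, viability in the same wells is measured by CellTiter-Glo luminescence after 30 min at room temperature.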

[13] = qHTS assay to identify small molecule antagonists of the retinoid-related orphan receptor gamma (ROR-gamma) signaling pathway - cell viability counter screen (AID 1159520); also: nearly all actives have a fitted effect of over 50% in size
Summary of the method: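 Tet-on ROR gamma CHO cells were given compounds for 2 hr, then doxycycline hyclate at 1 uM final, and incubated 16 hr at 37 C. Viability was measured as ATP content by CellTiter-Glo luminescence.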

[14] = target: Nuclear receptor ROR-gamma (Homo sapiens) (UniProt P51449); test: qHTS assay to identify small molecule antagonists of the retinoid-related orphan receptor gamma (ROR-gamma) signaling pathway (AID 1159521)
Summary of the method: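 Inducible-expression reporter assay: doxycycline (1 uM final) switched on RORγ in CHO cells bearing a ROR response element-luciferase construct, with test compounds present from 2 h beforehand. Decreased luminescence after 16 h defined antagonist activity.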

[15] = qHTS assay to identify small molecule agonists of the AP-1 signaling pathway - cell viability counter screen (AID 1159525; calls by dose curve; also: nearly all actives have a fitted effect of over 55% in size)
Summary of the method: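 AP-1-bla ME-180 cells in Opti-MEM with 0.5% dialyzed FBS, compound exposure 5 h at 37 C in 15-point titration. Viability read in the same wells as ATP content by CellTiter-Glo luminescence, normalised to tetra-n-octylammonium bromide and DMSO controls.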

[16] = qHTS assay to identify small molecule agonists of the AP-1 signaling pathway (AID 1159526; calls by dose curve)
[17] = target: Vitamin D3 receptor (Homo sapiens) (UniProt P11473); test: qHTS assay to identify small molecule antagonists of the vitamin D receptor (VDR) signaling pathway (AID 743223; active = well fitted inhibition curve with a large enough effect in the signal ratio in the repeat runs, not every such curve was filed as active; the % refers to the signal ratio)
Summary of the method: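 Quantitative HTS in VDR-bla reporter cells stimulated with 1alpha,25-dihydroxyvitamin D3, 3 nM final. Compound exposure 16 h, 37C, 5% CO2. Read-out: beta-lactamase FRET substrate fluorescence, 2 h RT.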

[18] = target: Bile acid receptor (Homo sapiens) (UniProt Q96RI1); test: qHTS assay to identify small molecule antagonists of the farnesoid-X-receptor (FXR) signaling pathway (AID 743217; active = well fitted inhibition curve with a large enough effect in the signal ratio in the repeat runs, not every such curve was filed as active; the % refers to the signal ratio)
Summary of the method: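 FXR-UAS-bla HEK 293T cells pre-incubated 5 h at 37 °C, then exposed to compounds with chenodeoxycholic acid (50 uM final) for 16 h at 37 °C. Beta-lactamase reporter read by LiveBLAzer B/G FRET substrate fluorescence after 2 h at room temperature.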

[19] = target: Bile acid receptor (Homo sapiens) (UniProt Q96RI1); test: qHTS assay to identify small molecule agonists of the farnesoid-X-receptor (FXR) signaling pathway (AID 743220; active = well fitted activation curve with a large enough effect in the signal ratio in the repeat runs, not every such curve was filed as active; the % refers to the signal ratio)
Summary of the method: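 Beta-lactamase reporter under UAS control in GeneBLAzer FXR HEK 293T cells (5000/well) measured with LiveBLAzer FRET substrate after 2 h at room temperature. Compound exposure lasted 16 h at 37C.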

Measured: Potency

Sequence of Bile acid receptor (Homo sapiens) (Q96RI1 whole entry, looked up): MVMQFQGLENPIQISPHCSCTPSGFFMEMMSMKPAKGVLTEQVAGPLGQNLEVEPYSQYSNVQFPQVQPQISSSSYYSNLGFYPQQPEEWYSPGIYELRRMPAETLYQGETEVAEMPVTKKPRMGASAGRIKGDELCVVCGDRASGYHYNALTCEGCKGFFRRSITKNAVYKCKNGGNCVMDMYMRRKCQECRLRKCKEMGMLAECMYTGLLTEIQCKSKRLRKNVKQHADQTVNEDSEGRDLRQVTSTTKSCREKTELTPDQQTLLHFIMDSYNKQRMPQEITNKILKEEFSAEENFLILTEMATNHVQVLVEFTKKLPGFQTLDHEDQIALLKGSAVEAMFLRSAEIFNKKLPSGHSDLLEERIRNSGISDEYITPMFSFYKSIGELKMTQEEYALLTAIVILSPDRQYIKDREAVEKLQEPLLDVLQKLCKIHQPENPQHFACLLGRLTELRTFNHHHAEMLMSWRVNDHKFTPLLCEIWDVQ
Sequence of Peroxisome proliferator-activated receptor delta (Homo sapiens) (Q03181 whole entry, looked up): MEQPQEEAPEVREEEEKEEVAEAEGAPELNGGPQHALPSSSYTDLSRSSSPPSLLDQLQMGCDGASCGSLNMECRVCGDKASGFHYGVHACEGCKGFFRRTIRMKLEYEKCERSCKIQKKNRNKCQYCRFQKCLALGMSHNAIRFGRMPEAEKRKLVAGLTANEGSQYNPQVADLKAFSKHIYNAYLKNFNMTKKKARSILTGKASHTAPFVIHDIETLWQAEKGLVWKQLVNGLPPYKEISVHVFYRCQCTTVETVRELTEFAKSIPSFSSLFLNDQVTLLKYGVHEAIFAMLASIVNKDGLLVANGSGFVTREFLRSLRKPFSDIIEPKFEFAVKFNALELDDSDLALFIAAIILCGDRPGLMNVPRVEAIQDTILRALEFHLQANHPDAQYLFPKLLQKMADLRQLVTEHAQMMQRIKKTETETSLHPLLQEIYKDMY
Sequence of Vitamin D3 receptor (Homo sapiens) (P11473 whole entry, looked up): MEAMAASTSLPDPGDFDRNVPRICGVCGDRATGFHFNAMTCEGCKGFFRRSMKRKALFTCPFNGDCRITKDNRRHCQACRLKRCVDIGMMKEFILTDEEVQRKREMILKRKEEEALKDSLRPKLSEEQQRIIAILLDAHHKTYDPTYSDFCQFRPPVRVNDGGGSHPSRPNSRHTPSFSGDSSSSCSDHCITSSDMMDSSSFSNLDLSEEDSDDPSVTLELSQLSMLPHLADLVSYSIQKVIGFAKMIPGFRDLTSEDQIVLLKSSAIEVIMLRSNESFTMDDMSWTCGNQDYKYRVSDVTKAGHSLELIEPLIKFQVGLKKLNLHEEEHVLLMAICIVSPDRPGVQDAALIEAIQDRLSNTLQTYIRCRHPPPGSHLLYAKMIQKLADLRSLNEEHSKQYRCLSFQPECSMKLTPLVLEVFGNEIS

Cc1cccc(C(=O)O)c1[N+](=O)[O-]
not listed: [17] | [18] | [19]
inactive: all other assays above

CC(=O)N(CC(O)CO)c1c(I)c(C(=O)NCC(O)CO)c(I)c(C(=O)NCC(O)CO)c1I (stereo not drawn)
not listed: [1] | [12] | [13] | [17] | [18] | [19]
inactive: all other assays above

CC(C)(C)c1ccc(C=O)cc1
not listed: [12] | [18] | [19]
inactive: all other assays above

COc1cccc2sc(N)nc12
not listed: [15]
inactive: all other assays above

COC(OC)C(C)c1ccccc1 (stereo not drawn)
not listed: [7] | [8] | [11] | [14] | [18] | [19]
inactive: all other assays above

CC1(N)CCC(C(C)(C)N)CC1 (stereo not drawn)
not listed: [18] | [19]
inactive: all other assays above

CCCCCCCC[Si](OCC)(OCC)OCC
not listed: [5] | [18] | [19]
inactive: all other assays above

CCC(=O)c1ccc(O)cc1
not listed: [2] | [4] | [12] | [14]
inactive: all other assays above

COc1ccc(N=Nc2cc(C)c(N=Nc3ccc(S(=O)(=O)O)cc3)cc2OC)cc1
not listed: [4] | [7] | [10] | [18] | [19]
inactive: all other assays above

CCOC(=O)CC(CC(=O)OCC)(OC(C)=O)C(=O)OCC
not listed: [2] | [4] | [13] | [19]
inactive: all other assays above

CC(C)CCO
not listed: [13] | [18] | [19]
inactive: all other assays above

CCCCCCCCCCC
not listed: [2] | [4] | [7] | [14] | [17] | [18] | [19]
inactive: all other assays above

CCC(O)C(C)(C)C (stereo not drawn)
not listed: [5] | [7] | [17] | [18]
inactive: all other assays above

NS(=O)(=O)c1ccccc1OC(F)(F)F
not listed: [4] | [9] | [12] | [14]
inactive: all other assays above

OCCCCCCCl
not listed: [2] | [4] | [13] | [18] | [19]
inactive: all other assays above

CCCCCCCCCCCCCCCC(=O)NCCO
not listed: [4] | [10] | [15] | [19]
inactive: all other assays above

CCCCCCCCCCCCC1CO1 (stereo not drawn)
not listed: [7] | [17] | [19]
inactive: all other assays above

CCOC(=O)OCC/C(SC(=O)OCC)=C(\C)N(C=O)Cc1cnc(C)nc1N
not listed: [2] | [3] | [4] | [9] | [14] | [15] | [18] | [19]
inactive: all other assays above

CCOC(=O)CC#N
not listed: [7] | [10] | [15] | [17]
inactive: all other assays above

COc1cc([N+](=O)[O-])ccc1N
not listed: [5] | [8] | [17] | [19]
inactive: all other assays above

CC(C)=CC(C)(C)C
not listed: [2] | [4] | [9] | [10] | [19]
inactive: all other assays above

Oc1ccccc1Cc1ccccc1O
not listed: [1] | [4] | [8] | [14] | [17] | [18] | [19]
inactive: all other assays above
